# Unmarked numbers belong to inactive results. Records with an inconclusive call do not appear. Entries that show only a call come without a potency. Active and inactive are the calls of the source. Unless noted, calls follow the shape of the dose curve; as a rule, active = well fitted curve in the direction sought with a large enough effect in the repeat runs; inconclusive = weak or mixed curves; inactive = no such curve, though single readings can be large; an effect the other way counts as inactive or inconclusive.
# Legend:
# [1] = qHTS assay to identify small molecule agonists of the estrogen receptor alpha (ER-alpha) signaling pathway in the presence of an antagonist - cell viability counter screen (AID 1259386);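 also: series mostly up to about 92 µM; cells exposed to compounds for 22 h at 37 °C before the viability read; nearly all actives have a fitted effect of over 30% in size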
# Method in brief: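 Steps: 5-day stripped-FBS culture; seed and incubate 24hr; add ICI-182,780 (10.0nM final); pin 15-point compound titration; incubate 22hr at 37C; add CellTiter-Fluor at 21hr; read fluorescence.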
# [2] = biological target: Progesterone receptor (Homo sapiens) (UniProt P06401); assay: qHTS assay to identify small molecule agonists of the progesterone receptor (PR) signaling pathway (AID 1346784; calls by dose curve; also: nearly all actives have a fitted effect of over 30% in size)
# Method in brief: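 Compounds were tested for PR agonism in HEK 293T cells bearing a beta-lactamase gene under UAS control. Treatment lasted 16 hr at 37C; signal came from fluorescence of a FRET substrate.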
# [3] = qHTS assay to identify small molecule antagonists of the progesterone receptor (PR) signaling pathway - cell viability counter screen (AID 1346798); also: series mostly up to about 92 µM; nearly all actives have a fitted effect of over 50% in size
# Method in brief: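 Following a 4 hr attachment, PR-UAS-bla HEK293T cells in charcoal-stripped FBS medium were exposed to compounds with R5020 for 16 hr; CellTiter-Glo was added and luminescence read after 30 min at room temperature.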
# [4] = qHTS assay to identify small molecule agonists of the progesterone receptor (PR) signaling pathway - cell viability counter screen (AID 1346799; calls by dose curve; also: nearly all actives have a fitted effect of over 45% in size)
# Method in brief: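 Here, 3,000 PR-UAS-bla HEK293T cells per well were treated with compounds for 16 hr after a 6 hr preincubation at 37C and 5% CO2; cell viability is the CellTiter-Glo luminescence signal.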
# [5] = qHTS assay to identify small molecule antagonists of the TGF-beta/Smad signaling pathway - cell viability counter screen (AID 1346824); also: nearly all actives have a fitted effect of over 50% in size
# Method in brief: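 Cytotoxicity counter-screen run in the same wells as the beta-lactamase Smad reporter read: CellTiter-Glo luminescence after 30 min at room temperature. HEK 293T SBE-bla cells had 5 hr compound exposure at 37 C with TGF-beta1 (0.25 ng/mL stock).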
# [6] = qHTS assay to identify small molecule agonists of the TGF-beta/Smad signaling pathway - cell viability counter screen (AID 1346829); also: top concentration of the series differs between compounds; nearly all actives have a fitted effect of over 45% in size
# Method in brief: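 Here the cytotoxicity of library compounds is measured in SBE-bla HEK 293T cells treated for 5 hr, using CellTiter-Glo added to wells already read for the beta-lactamase reporter.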
# [7] = qHTS assay to identify small molecule agonists of the TGF-beta/Smad signaling pathway (AID 1346859; active = well fitted activation curve with a large enough effect in the signal ratio in the repeat runs, not every such curve was filed as active; the % refers to the signal ratio; also: series mostly up to about 77 µM)
# Method in brief: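 Each well held 4,000 SBE-bla HEK 293T cells incubated overnight before compound addition; 5 hr later the cleavable FRET substrate went on for 2 hr at room temperature, and fluorescence was read at two emissions.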
# [8] = biological target: Thyrotropin-releasing hormone receptor (Homo sapiens) (UniProt P34981); assay: qHTS assay to identify small molecule antagonists of the thyrotropin-releasing hormone receptor (TRHR) signaling pathway (AID 1346877; active = well fitted inhibition curve with a large enough effect in the repeat runs, not every such curve was filed as active; also: series mostly up to about 51 µM)
# Method in brief: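 Human TRHR in HEK293 cells; inhibition of the intracellular calcium rise triggered by 1 nM TRH was followed by fluorescence over 3 min. Compounds were run at 15 concentrations, three replicates each.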
# [9] = biological target: Thyrotropin-releasing hormone receptor (Homo sapiens) (UniProt P34981); assay: qHTS assay to identify small molecule agonists of the thyrotropin-releasing hormone receptor (TRHR) signaling pathway (AID 1346891; calls by dose curve; also: series mostly up to about 58 µM)
# Method in brief: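 Screening of agonists relied on calcium signalling in HEK293 cells expressing human TRHR: dye loading 2 h at 37 °C preceded compound addition and a 3-min fluorescence time course.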
# [10] = Human pregnane X receptor (PXR) small molecule agonists, qHTS cell viability counter screen (AID 1346977); also: nearly all actives have a fitted effect of over 50% in size
# Method in brief: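 Tox21 qHTS format; PXR-Luc HepG2, 2,000/well, charcoal-stripped FBS 5%. Cpd exposure 24hr. Read: CellTiter-Fluor fluorescence, multiplexed with luciferase.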
# [11] = Caspase-3/7 induction in HepG2 cells by small molecules, qHTS assay (AID 1346978); also: nearly all actives have a fitted effect of over 15% in size
# Method in brief: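 Caspase-3/7 induction was measured by Caspase-Glo 3/7 luminescence (30 min, room temperature) after a 17 hr compound exposure of wild-type HepG2 cells seeded at 2,000 per well and pre-incubated 5 hr.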
# [12] = Caspase-3/7 induction in CHO-K1 cells by small molecules, qHTS cell viability counter screen (AID 1346979); also: nearly all actives have a fitted effect of over 35% in size
# Method in brief: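 CellTiter-Fluor viability check, qHTS format: wild-type CHO-K1, 16hr compound treatment, 1hr reagent incubation, fluorescence read.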
# [13] = Caspase-3/7 induction in CHO-K1 cells by small molecules, qHTS assay (AID 1346980); also: nearly all actives have a fitted effect of over 15% in size
# Method in brief: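 Luminescent Caspase-Glo 3/7 read (30min, room temperature) quantified apoptosis induction. Cells were wild-type CHO-K1, treated with compound for 17hr at 37 C and 5% CO2.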
# [14] = Caspase-3/7 induction in HepG2 cells by small molecules, qHTS cell viability counter screen (AID 1346981); also: series mostly up to about 92 µM; nearly all actives have a fitted effect of over 30% in size
# Method in brief: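 The parent HepG2 line is plated at 2,000 cells per well and rested 5 hr before compound pinning from DMSO stocks. Following a 16-hr treatment at 37 C, a fluorogenic live-cell substrate (CellTiter-Fluor) reports viability after 1 hr.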
# [15] = biological target: Nuclear receptor subfamily 1 group I member 2 (Homo sapiens) (UniProt O75469); assay: Human pregnane X receptor (PXR) small molecule agonists, qHTS assay (AID 1346982); also: nearly all actives have a fitted effect of over 35% in size; also: potency is read from the fitted curve at half-maximal effect
# Method in brief: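 After plating in 5% charcoal-stripped FBS and a 5 hr rest, PXR-Luc HepG2 cells received compounds in DMSO. Following 24 hr at 37 C, ONE-Glo was added and light output read.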
# [16] = biological target: Acetylcholinesterase (Homo sapiens) (UniProt P22303); assay: Acetylcholinesterase (AChE) small molecule antagonists: colormetric cell-based qHTS assay (AID 1347395; calls by dose curve; also: nearly all actives have a fitted effect of over 30% in size)
# Method in brief: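 AChE inhibition read colorimetrically via DTNB–thiocholine in SH-SY5Y cells. Compound 30 min, substrate 90 min, both 37 C.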
# [17] = biological target: Progesterone receptor (Homo sapiens) (UniProt P06401); assay: qHTS assay to identify small molecule antagonists of the progesterone receptor (PR) signaling pathway (AID 1346795; active = well fitted inhibition curve with a large enough effect in the signal ratio in the repeat runs, not every such curve was filed as active; the % refers to the signal ratio; also: potency is read from the fitted curve at half-maximal effect)
# Method in brief: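 In HEK293T cells bearing the PR-UAS-bla reporter, compound effects on promegestone-driven (1 nM) beta-lactamase expression are assessed after 16 hr using a fluorescent FRET substrate incubated 2 hr at room temperature.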
# [18] = biological target: Nuclear receptor subfamily 1 group I member 2 (Rattus norvegicus) (UniProt Q9R1A7); assay: Rat pregnane X receptor (rPXR) activation by small molecules, qHTS assay (AID 1346983); settings: rPXR luciferase reporter cells, One-Glo luminescence, 24 h; max activation: stronger effect = higher value; also: nearly all actives have a fitted effect of over 20% in size
# Method in brief: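 Luminescent readout (One-Glo luciferase, 30 min room temperature) followed 24 hr compound treatment at 37 C of rPXR cells plated 2,000 per well and preincubated 5hr; qHTS format with compounds delivered in DMSO.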
# [19] = biological target: Nuclear receptor subfamily 1 group I member 2 (Homo sapiens) (UniProt O75469); assay: CYP3A4 induction through human pregnane X receptor (PXR) by small molecules, qHTS assay (AID 1346984); also: nearly all actives have a fitted effect of over 40% in size
# Method in brief: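 Human PXR activation is tracked via CYP3A4 promoter-luciferase in DPX-2 (HepG2) cells. Compounds treat cells for 24hr at 37C, and luminescence is read after One-Glo.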
# [20] = biological target: Nuclear receptor subfamily 1 group I member 2 (Homo sapiens) (UniProt O75469); assay: Human pregnane X receptor (PXR) activation by small molecules, qHTS assay (AID 1346985); also: nearly all actives have a fitted effect of over 40% in size
# Method in brief: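 DPX-2 cells (HepG2 co-transfected with a PXR response element and a CYP3A4-promoter luciferase construct) were seeded at 2,000 per well, rested 5 hr at 37C, then exposed to DMSO-dissolved compounds for 24 hr. Activation was read as luciferase luminescence.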
# Chain of Acetylcholinesterase (Homo sapiens) (P22303 whole entry, looked up): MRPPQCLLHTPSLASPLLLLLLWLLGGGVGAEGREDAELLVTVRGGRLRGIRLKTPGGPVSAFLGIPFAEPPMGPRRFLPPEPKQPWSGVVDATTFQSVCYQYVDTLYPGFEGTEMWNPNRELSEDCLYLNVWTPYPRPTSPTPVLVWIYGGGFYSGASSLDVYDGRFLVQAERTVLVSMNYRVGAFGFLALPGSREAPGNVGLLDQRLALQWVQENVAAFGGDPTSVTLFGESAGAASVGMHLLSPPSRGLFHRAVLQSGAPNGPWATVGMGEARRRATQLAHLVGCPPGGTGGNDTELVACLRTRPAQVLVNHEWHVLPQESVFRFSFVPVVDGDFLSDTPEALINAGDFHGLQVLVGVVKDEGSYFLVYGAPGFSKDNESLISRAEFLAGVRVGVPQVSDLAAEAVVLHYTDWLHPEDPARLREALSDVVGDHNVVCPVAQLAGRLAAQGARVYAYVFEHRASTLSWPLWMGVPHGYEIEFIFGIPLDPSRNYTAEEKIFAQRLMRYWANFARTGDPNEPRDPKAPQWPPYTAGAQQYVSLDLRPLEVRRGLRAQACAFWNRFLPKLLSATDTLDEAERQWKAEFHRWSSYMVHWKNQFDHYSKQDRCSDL
# Chain of Thyrotropin-releasing hormone receptor (Homo sapiens) (P34981 whole entry, looked up): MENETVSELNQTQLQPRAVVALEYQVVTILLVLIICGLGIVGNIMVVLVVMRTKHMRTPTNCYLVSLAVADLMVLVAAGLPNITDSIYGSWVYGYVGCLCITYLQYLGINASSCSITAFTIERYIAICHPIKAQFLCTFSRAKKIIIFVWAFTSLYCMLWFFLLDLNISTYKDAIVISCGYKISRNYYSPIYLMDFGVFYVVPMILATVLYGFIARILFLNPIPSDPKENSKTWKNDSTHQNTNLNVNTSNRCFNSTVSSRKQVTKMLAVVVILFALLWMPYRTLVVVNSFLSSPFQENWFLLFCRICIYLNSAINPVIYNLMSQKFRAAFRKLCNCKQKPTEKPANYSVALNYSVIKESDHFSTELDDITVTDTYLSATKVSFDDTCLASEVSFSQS
# Chain of Nuclear receptor subfamily 1 group I member 2 (Homo sapiens) (O75469 whole entry, looked up): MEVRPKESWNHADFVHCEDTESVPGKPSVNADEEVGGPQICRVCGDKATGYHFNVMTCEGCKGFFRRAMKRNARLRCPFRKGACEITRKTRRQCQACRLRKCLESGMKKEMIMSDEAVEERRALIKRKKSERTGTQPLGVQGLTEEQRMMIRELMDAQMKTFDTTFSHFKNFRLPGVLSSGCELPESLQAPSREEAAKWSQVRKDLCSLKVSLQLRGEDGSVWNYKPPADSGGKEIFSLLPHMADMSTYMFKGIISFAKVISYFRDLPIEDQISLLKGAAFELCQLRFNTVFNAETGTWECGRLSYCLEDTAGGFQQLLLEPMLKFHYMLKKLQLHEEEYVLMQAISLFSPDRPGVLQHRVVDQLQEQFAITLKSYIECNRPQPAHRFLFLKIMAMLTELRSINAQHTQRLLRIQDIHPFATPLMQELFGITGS
# Chain of Progesterone receptor (Homo sapiens) (P06401 whole entry, looked up): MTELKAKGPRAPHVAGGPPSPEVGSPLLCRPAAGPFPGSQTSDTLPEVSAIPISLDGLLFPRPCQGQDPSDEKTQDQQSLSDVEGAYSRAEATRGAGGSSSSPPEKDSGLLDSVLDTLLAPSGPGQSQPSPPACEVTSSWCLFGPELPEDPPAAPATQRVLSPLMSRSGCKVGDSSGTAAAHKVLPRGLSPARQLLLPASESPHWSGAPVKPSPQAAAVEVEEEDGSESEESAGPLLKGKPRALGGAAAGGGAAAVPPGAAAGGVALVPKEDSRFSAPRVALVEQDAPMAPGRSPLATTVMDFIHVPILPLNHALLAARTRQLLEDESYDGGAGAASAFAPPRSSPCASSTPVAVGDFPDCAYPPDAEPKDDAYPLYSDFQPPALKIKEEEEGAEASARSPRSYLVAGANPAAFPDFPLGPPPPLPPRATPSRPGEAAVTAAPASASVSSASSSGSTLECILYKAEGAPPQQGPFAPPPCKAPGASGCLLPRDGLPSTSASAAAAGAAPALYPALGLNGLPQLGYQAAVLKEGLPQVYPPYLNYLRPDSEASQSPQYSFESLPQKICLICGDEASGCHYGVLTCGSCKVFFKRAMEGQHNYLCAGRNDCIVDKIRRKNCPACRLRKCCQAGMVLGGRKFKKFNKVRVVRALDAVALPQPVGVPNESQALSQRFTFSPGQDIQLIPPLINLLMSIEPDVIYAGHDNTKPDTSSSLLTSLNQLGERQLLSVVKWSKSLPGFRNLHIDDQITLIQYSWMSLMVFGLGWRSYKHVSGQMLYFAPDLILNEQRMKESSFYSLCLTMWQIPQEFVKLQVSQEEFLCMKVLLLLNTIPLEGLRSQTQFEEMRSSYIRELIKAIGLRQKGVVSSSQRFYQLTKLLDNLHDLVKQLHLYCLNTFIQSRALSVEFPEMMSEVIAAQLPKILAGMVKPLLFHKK
# Chain of Nuclear receptor subfamily 1 group I member 2 (Rattus norvegicus) (Q9R1A7 whole entry, looked up): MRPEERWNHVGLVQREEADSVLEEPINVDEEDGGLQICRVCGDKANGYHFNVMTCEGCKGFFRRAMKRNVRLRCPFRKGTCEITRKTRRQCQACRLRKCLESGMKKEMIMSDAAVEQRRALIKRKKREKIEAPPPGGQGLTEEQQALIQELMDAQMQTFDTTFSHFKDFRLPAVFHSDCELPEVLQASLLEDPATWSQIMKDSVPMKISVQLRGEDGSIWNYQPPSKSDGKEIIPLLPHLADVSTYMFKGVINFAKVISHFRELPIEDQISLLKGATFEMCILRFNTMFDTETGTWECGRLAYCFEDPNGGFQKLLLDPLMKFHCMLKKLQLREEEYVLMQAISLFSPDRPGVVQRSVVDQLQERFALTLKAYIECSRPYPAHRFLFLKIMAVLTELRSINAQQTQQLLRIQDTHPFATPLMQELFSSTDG
SMILES,Potency [1],Potency [2],Potency [3],Potency [4],Potency [5],outcome [6],outcome [7],outcome [8],outcome [9],Potency [10],Potency [11],Potency [12],Potency [13],Potency [14],Potency [15],Potency [16],Potency [17],max activation [18] [%],Potency [19],Potency [20]
CCC/C(=N\OCC)C1=C(O)CC(CC(C)SCC)CC1=O (stereo unspecified),inactive,inactive,inactive,inactive,inactive,inactive,inactive,inactive,inactive,inactive,inactive,inactive,inactive,inactive,48.9 µM (active),inactive,–,–,–,–
CC1(C(=O)Nc2ccc(O)c(Cl)c2Cl)CCCCC1,inactive,inactive,–,–,–,inactive,inactive,inactive,–,inactive,inactive,–,inactive,inactive,–,inactive,27.3 µM (active),–,–,–
CCC(Cl)[N+](=O)[O-] (stereo unspecified),inactive,inactive,inactive,inactive,inactive,inactive,inactive,inactive,inactive,–,inactive,–,inactive,inactive,inactive,inactive,–,–,–,–
C[C@]12CC[C@H]3[C@@H](CCC4=CC(=O)CC[C@@]43C)[C@@H]1CC[C@@H]2C(=O)O,inactive,inactive,inactive,inactive,inactive,inactive,–,–,–,inactive,inactive,–,inactive,inactive,inactive,inactive,–,–,–,–
CC1CCCCC1NC(=O)Nc1ccccc1 (stereo unspecified),inactive,inactive,inactive,inactive,inactive,inactive,inactive,inactive,inactive,inactive,inactive,–,inactive,inactive,–,inactive,–,–,–,–
COC(=O)c1c(C(F)F)nc(C(F)(F)F)c(C2=NCCS2)c1CC(C)C,inactive,inactive,inactive,inactive,inactive,inactive,inactive,inactive,–,inactive,inactive,inactive,inactive,inactive,0.77 µM (active),inactive,–,–,–,–
COc1cc(OC)nc(Sc2cccc(Cl)c2C(=O)O)n1,inactive,inactive,inactive,inactive,inactive,inactive,inactive,inactive,inactive,inactive,inactive,inactive,inactive,inactive,inactive,inactive,–,–,–,–
[Cl][Sn]([Cl])([Cl])[Cl],inactive,inactive,inactive,inactive,inactive,inactive,inactive,–,inactive,–,inactive,inactive,inactive,inactive,inactive,inactive,–,–,–,–
O=[N+]([O-])c1cc(Cl)c(Cl)c(Cl)c1,inactive,inactive,inactive,inactive,–,inactive,inactive,inactive,inactive,inactive,inactive,inactive,inactive,inactive,–,inactive,–,–,–,–
CCOC(=O)/C=C(C)/C=C/C[C@@H](C)CCCC(C)C,inactive,inactive,inactive,inactive,inactive,inactive,inactive,inactive,inactive,inactive,inactive,–,–,inactive,–,inactive,–,-2.62,inactive,inactive
Cc1ncc(CNC(=O)N(CCCl)N=O)c(N)n1,inactive,inactive,–,–,inactive,inactive,inactive,inactive,inactive,inactive,inactive,inactive,inactive,inactive,inactive,inactive,inactive,–,–,–
Cc1cc(C)nc(Nc2ccccc2)n1,inactive,inactive,inactive,inactive,inactive,inactive,inactive,inactive,inactive,–,inactive,inactive,inactive,inactive,–,inactive,–,–,–,–
